Test results as given in PubChem BioAssay (NCATS).
Several values for one entry are separate records, joined by “and”; a condition that tells them apart may be missing. Equal values may be shown once. Inconclusive results are not listed. A call without a number means that no potency is given here. A number with no mark means an inactive call. Activity calls are given as the source filed them. Unless noted, calls follow the shape of the dose curve; as a rule, active = well fitted curve in the direction sought with a large enough effect; inconclusive = small, poorly fitted or top-dose-only effect, or another doubt; inactive = no such curve, though single readings can be large; an effect the other way counts as inactive or inconclusive.

Experiments:
[1] = molecular target: Calcium and integrin-binding protein 1 (Homo sapiens) (UniProt Q99828); test: Primary qHTS for Identification of Calcium Integrin Binding Protein 1 (CIB1) Competitor (AID 1508620); conditions: CIB1-GST / FITC-alphaIIb peptide fluorescence polarization; series mostly up to 114 µM;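 also: GST tagged CIB1 binding a fluorescein labelled alphaIIb integrin peptide tracer; top concentration of the series differs between compounds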
Outline: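 Fluorescence polarization competition: CIB1-GST (1 uM final) preincubated with compound 15 min at room temperature, then FITC-labeled alphaIIb peptide (100 nM final) added for another 15 min. Polarization read at Ex 480/Em 540.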

[2] = molecular target: Cytochrome P450 2D6 (Homo sapiens) (UniProt P10635); test: Cytochrome P450 family 2 subfamily D member 6 (CYP2D6) small molecule antagonists: luciferase biochemical (cell-free) qHTS assay (AID 1645840; active = well fitted curve in the direction sought with a large enough effect in the repeat runs; an effect the other way counts as inactive or inconclusive; also: nearly all actives have a fitted effect of over 55% in size; also: potency is read from the fitted curve at half-maximal effect); conditions: P450-Glo CYP2D6 enzyme, luciferin luminescence, 1 h; series mostly up to 57.4 µM
Outline: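 P450-Glo luminescent screen: recombinant CYP2D6 enzyme–proluciferin substrate mix preincubated with compound 10 min at room temperature, then NADPH regeneration added for 1 h at room temperature. Detection reagent added for 20 min; luciferin light read as relative luminescence units.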

[3] = molecular target: Cytochrome P450 2C9 (Homo sapiens) (UniProt P11712); test: Cytochrome P450 family 2 subfamily C member 9 (CYP2C9) small molecule antagonists: luciferase biochemical (cell-free) qHTS assay (AID 1645842; active = well fitted curve in the direction sought with a large enough effect in the repeat runs; an effect the other way counts as inactive or inconclusive; also: nearly all actives have a fitted effect of over 55% in size; also: potency is read from the fitted curve at half-maximal effect); conditions: P450-Glo CYP2C9 enzyme assay, luciferin luminescence; series mostly up to 57.4 µM
Outline: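 Luminescence, after 20 min with luciferin detection reagent, reflected CYP2C9 turnover during a 1 h NADPH-driven reaction at 37C. Enzyme-substrate mix contained 0.4% bovine serum albumin and was preincubated with compound 10 min at room temperature.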

[4] = Primary qHTS for inhibitors of nuclear receptor binding SET domain protein 2 (NSD2) in an isogenic RCH-ACV NSD2 p.E1099K mutant (9B) (AID 1645876); conditions: RCH-ACV NSD2 E1099K (9B) viability, CellTiter-Glo, 72 h; series mostly up to 44.9 µM; also: nearly all actives have a fitted effect of over 70% in size; also: potency is read from the fitted curve at half-maximal effect
[5] = Primary qHTS for inhibitors of nuclear receptor binding SET domain protein 2 (NSD2) in an RCH-ACV wild type WT cells (2C) (AID 1645877); conditions: RCH-ACV (leukaemia line) NSD2 WT (2C) viability, CellTiter-Glo, 72 h; series mostly up to 44.9 µM; also: nearly all actives have a fitted effect of over 70% in size; also: potency is read from the fitted curve at half-maximal effect

Cytochrome P450 2C9 (Homo sapiens), sequence (P11712 whole entry, looked up): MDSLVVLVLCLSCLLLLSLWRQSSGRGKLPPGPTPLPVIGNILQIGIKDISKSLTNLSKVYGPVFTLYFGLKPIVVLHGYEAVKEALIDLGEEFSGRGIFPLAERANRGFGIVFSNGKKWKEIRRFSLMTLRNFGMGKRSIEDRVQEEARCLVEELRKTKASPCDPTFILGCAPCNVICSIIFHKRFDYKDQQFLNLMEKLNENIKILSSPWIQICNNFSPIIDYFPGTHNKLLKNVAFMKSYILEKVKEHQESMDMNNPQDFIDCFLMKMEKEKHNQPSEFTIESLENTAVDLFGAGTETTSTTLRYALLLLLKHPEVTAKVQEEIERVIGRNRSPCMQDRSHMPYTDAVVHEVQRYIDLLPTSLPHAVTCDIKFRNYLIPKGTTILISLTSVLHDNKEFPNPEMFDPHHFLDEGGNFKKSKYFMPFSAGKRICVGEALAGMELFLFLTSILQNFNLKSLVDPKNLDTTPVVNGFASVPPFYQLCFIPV
Calcium and integrin-binding protein 1 (Homo sapiens), sequence (Q99828 whole entry, looked up): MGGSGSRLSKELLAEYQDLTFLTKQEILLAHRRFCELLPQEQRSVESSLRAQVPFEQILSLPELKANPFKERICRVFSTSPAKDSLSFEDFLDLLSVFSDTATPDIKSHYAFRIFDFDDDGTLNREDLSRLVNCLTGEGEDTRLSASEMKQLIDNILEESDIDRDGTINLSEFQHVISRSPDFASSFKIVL
Cytochrome P450 2D6 (Homo sapiens), sequence (P10635 whole entry, looked up): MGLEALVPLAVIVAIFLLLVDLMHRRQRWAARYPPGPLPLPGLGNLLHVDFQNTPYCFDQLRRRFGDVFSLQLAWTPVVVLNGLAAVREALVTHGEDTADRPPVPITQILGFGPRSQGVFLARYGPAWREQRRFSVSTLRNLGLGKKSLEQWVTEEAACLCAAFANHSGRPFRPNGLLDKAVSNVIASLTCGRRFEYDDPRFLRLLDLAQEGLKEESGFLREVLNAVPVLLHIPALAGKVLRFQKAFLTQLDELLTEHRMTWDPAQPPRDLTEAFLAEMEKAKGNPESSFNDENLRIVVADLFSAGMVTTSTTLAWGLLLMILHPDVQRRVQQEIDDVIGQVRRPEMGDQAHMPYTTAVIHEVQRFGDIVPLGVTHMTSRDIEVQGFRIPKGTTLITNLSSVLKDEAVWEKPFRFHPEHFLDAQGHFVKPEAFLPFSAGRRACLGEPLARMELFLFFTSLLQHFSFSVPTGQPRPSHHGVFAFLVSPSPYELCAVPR

Row | Structure (SMILES) | Potency [1] | Potency [2] | Potency [3] | Potency [4] | Potency [5] | activity change, negative = inhibition [2] | activity change, negative = inhibition [3]
1 | CCCCC1CCN(CCCN2C(=O)CCc3ccccc32)CC1 | inactive | 0.756 µM (active) | inactive | 20.5 µM (active) | 11.5 µM (active) |  | 
2 | CN(C)CCN(Cc1ccccc1)C(=O)c1cc(-c2ccc(F)cc2)n2nc(C(C)(C)C)cc2n1 | inactive | 16.9 µM (active) | 16.9 µM (active) | 3.25 µM (active) | 2.9 µM (active) |  | 
3 | CC(F)(F)CN1CCOc2c(nn(-c3ccccc3Cl)c2-c2ccc(Cl)cc2)C1=O | inactive | 13.5 µM (active) | 13.5 µM (active) |  | 18.3 µM (active) |  | 
4 | CCCNCCc1ccc(NS(=O)(=O)c2ccc(OC(F)(F)F)cc2)cc1 | inactive | 1.34 µM (active) | 8.49 µM (active) |  | 14.5 µM (active) |  | 
5 | O=C(Nc1nnc(-c2ccc3c(c2)OCCO3)o1)C1CCCCC1 | inactive | inactive | inactive | inactive | inactive |  | 
6 | CC(C)(C[C@@](O)(Cc1cc2ccncc2[nH]1)C(F)(F)F)c1cc(F)ccc1O | inactive | 0.134 µM (active) | 0.301 µM (active) | 10.3 µM (active) | 0.163 µM (active) |  | 
7 | CCC(C)CNCC(=O)N1CCc2sccc2C1COc1cccc(C)c1 (configuration not stated) | inactive | 0.0952 µM (active) | 13.5 µM (active) | 16.3 µM (active) | 20.5 µM (active) |  | 
8 | CC#CC(=O)Nc1ccc2ncnc(Nc3cccc(Br)c3)c2c1 | inactive | inactive | inactive | 1.29 µM (active) and 1.3 µM (active) | 1.03 µM (active) and 1.16 µM (active) |  | 
9 | CC(C)(C)Oc1ccc(OCC2Cc3ccccc3CN2C(=O)c2cccc3ccccc23)cc1 (configuration not stated) | inactive | inactive | 1.69 µM (active) | inactive | inactive |  | 
10 | C[C@@H](NC(=O)c1ccc(C#Cc2cccc(F)c2)cn1)C(C)(C)O | inactive | inactive | 16.9 µM (active) | inactive | inactive |  | 
11 | CC(=O)NCc1cccc(OC[C@@H](O)CNCCc2ccc(NS(=O)(=O)c3ccccc3)cc2)c1 | inactive | 0.849 µM (active) | 0.674 µM (active) | inactive | inactive |  | 
12 | CNC1CN(c2ccc3c(=O)c(C(=O)O)cn(-c4nccs4)c3n2)CC1OC (configuration not stated) | inactive |  |  | 0.0836 µM (active) | 0.0297 µM (active) | 16.1% [at 11.5 µM] | 4.23% [at 11.5 µM]
13 | CCOC(=O)N1CCC(N2CCC[C@@H](NC(=O)c3ccccc3C)C2)CC1 | inactive | 16.9 µM (active) | inactive | inactive | inactive |  | 
14 | Fc1ccc(N2CCCCC2)c(NC(=S)c2ccncc2)c1 | inactive | 1.69 µM (active) | 6.01 µM (active) | 10.3 µM (active) | 12.9 µM (active) |  | 
15 | CCCN1CCC=C(c2cc(-c3ccc(C)cc3)no2)C1 | inactive | 2.68 µM (active) | inactive | inactive | inactive |  | 
16 | O=S(=O)(N[C@H]1CCCC[C@@H]1N1CCOCC1)c1ccc(Cl)cc1 | inactive | 5.35 µM (active) | 5.35 µM (active) | inactive | inactive |  | 
17 | O=C1c2ccc(Nc3ccc(F)cc3F)cc2CCc2ccc(OCC(O)CO)cc21 (configuration not stated) | inactive | 26.8 µM (active) | 6.01 µM (active) | 16.3 µM (active) | 18.3 µM (active) |  | 
18 | COC(=O)C(Cc1ccc(OCCn2c(=O)sc3cc(C(=O)c4ccccc4)ccc32)cc1)C(=O)OC | inactive | inactive | 2.13 µM (active) | inactive | inactive |  | 
19 | O=C(NCC1(N2CCN(c3ccccc3)CC2)CCOCC1)c1cccnc1Sc1ccccc1 | inactive | inactive | 3.79 µM (active) | inactive | inactive |  | 
20 | CC[C@@H](Nc1c(Nc2cccc(C(=O)N(C)C)c2O)c(=O)c1=O)c1cc(C(C)C)co1 | inactive | 16.9 µM (active) | 5.35 µM (active) |  | 16.3 µM (active) |  | 
21 | O=C(NC1CCN(CCCCC2(C(=O)NCC(F)(F)F)c3ccccc3-c3ccccc32)CC1)c1ccccc1-c1ccc(C(F)(F)F)cc1 | inactive | 1.07 µM (active) | 15.1 µM (active) | 2.9 µM (active) | 2.9 µM (active) |  | 
22 | N#CC(CCCN1CCN(/N=C/c2cccnc2)CC1)(c1ccccc1)c1ccccc1 | inactive | 0.849 µM (active) | 7.56 µM (active) | inactive | inactive |  | 
23 | CC(C)CCNc1ncccc1C(=O)N1CCN(Cc2ccccc2)CC1 | inactive | 5.35 µM (active) | 10.7 µM (active) | inactive | inactive |  | 
